# Laboratory results taken from PubChem BioAssay AID1671192 (National Center for Advancing Translational Sciences (NCATS), 2021).
# Records with an inconclusive call do not appear. Active and inactive are the calls of the source. The call rests on the fitted dose curve; in most records, active means well fitted curve in the direction sought with a large enough effect; inconclusive means small, poorly fitted or top-dose-only effect, or another doubt; inactive means no such curve, though single readings can be large or run the other way.
# Target: Polyunsaturated fatty acid lipoxygenase ALOX15 (Homo sapiens) (UniProt P16050)
# Assay: Counterscreen qHTS for inhibitors of human arachidonate 12S-lipoxygenase (ALOX12): ALOX15 Assay; further: 0% is about no effect
# Conditions: purified ALOX15 enzyme activity; series mostly up to 110 µM; activity change, negative = inhibition: at the top concentration
# Text: Assay Provider: Theodore R. Holman Ph.D.
# University of California, Santa Cruz, California
# Human lipoxygenase 12hLO is a member of the closely related lipoxygenase family of enzymes which catalyze the site-specific oxidation of arachidonic acid to various hormone precursor molecules and as such is a candidate for drug development in a variety of disease areas, such as cancer and inflammation. Inhibition of 12hLO activity was screened by utilizing arachidonic acid as a substrate. The extent of hydroperoxide product formation was measured by a secondary chromogenic reaction in which xylenol orange (XO, Sigma-Aldrich, cat. number 39,818-7) reacts with the ferric ions produced from the reaction between the hydroperoxide and ferrous ions. The Fe (III)-XO complex is characterized with red-shifted absorbance at 560 nm. A purified preparation of human 12hLO was supplied by Dr. Holman laboratory, University of California, Santa Cruz.
# An assay against arachidonate 15-lipoxygenase (ALOX15) was developed to assess selective inhibition against ALOX12. Desired compounds would show potent inhibition against ALOX12 and minimal to no inhibition against ALOX15.
# SEQUENCE No. (e.g., 1, 2, 3, etc.); PARAMETER (e.g., Cells, Incubation, Reagent, etc.); VALUE; DESCRIPTION
# 1; Enzyme; 3 uL; 40 nM ALOX15 (15hLO-1) enzyme solution dispensed in 1536-well Greiner black, clear bottom plates.
# 2; Compound; 23 nL; compounds and controls were added.
# 3; Incubate; 15 min; room temperature.
# 4; Substrate; 1 uL; 50 uM arachidonic acid (final concentration).
# 5; Incubate; 30 min; room temperature.
# 6; Reagent; 4 uL; Fe-XO solution was added to each well.
# 8; Incubation; 30 min; room temperature
# 9; Detector; absorbance; Read 1 at 405 nm absorbance using ViewLux (PerkinElmer) CCD imager.
# 10; Detector; absorbance; Read 2 at 573 nm absorbance using ViewLux (PerkinElmer) CCD imager.
# NOTES (numbers refer to sequence above)
# 1; 40 nM ALOX15 (final concentration) in buffer solution (25 mM Hepes, 0.01% Triton X-100, pH 7.5) was dispensed in columns 1, 2, 5 - 48. Column 1 is neutral (100% activity). Buffer only was dispensed in columns 3 and 4 as no enzyme negative controls. The plates were covered with metal lids with gas-exchange holes.
# 2; Compounds were pin transferred via a Kalypsys Pin Tool (Wako USA) in column 5 - 48. Control compound was transferred in column 2, titration of nordihydroguaiaretic acid (NDGA, Sigma-Aldrich, N5023) with top concentration of 10 mM in DMSO then 1:2 dilution in duplicate. Dilution factor of 23 nL into 4 uL final assay volume.
# 3; Covered assay plates were incubated for 15 min at room temperature.
# 4; Substrate was added to start the reaction; 50 uM arachidonic acid (Sigma-Aldrich, St. Louis, MO) was dispensed throughout the plate.
# 6; Chromogenic detection reagent solution (divalent iron/xylenol orange, Fe-XO) was added to each well: 200 uM xylenol orange, 300 uM ferrous ammonium sulfate prepared freshly in 50 mM sulfuric acid.
# 9, 10; Two absorbance readouts were obtained at 405 nm and at 573 nm using a ViewLux high-throughput CCD plate imager (PerkinElmer). The 573 to 405 (Read 2 / Read 1) absorbance ratio was used to compute reaction progress.
# Chain of Polyunsaturated fatty acid lipoxygenase ALOX15 (Homo sapiens) (P16050 whole entry, looked up): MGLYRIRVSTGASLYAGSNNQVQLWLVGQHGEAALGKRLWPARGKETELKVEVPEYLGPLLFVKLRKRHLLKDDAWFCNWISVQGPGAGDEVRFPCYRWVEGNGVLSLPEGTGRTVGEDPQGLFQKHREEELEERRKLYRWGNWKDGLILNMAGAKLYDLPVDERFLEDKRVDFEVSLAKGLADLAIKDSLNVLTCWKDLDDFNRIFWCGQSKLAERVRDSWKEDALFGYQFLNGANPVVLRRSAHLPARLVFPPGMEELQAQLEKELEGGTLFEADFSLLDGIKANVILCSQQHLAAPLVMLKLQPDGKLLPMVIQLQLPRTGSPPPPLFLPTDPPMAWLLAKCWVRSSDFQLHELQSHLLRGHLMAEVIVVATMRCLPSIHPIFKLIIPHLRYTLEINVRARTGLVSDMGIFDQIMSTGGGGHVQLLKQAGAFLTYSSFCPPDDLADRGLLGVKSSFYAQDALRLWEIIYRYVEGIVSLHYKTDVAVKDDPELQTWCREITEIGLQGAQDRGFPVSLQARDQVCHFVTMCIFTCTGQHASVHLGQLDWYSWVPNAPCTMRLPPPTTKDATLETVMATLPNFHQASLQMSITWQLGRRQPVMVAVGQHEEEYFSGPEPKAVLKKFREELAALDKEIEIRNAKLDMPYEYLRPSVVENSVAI
row,SMILES,"activity change, negative = inhibition"
1,COc1ccc(N2CC3CCC(C2)N3C(C)=O)cc1,-12% [at 146 µM] (inactive)
2,COc1ccc(N2CC3CCC(C2)N3Cc2ccc(C#N)cc2)cc1,-3.16% [at 146 µM] (inactive)
3,O=C(c1cc(C2CC2)nc2onc(C3CCCNC3)c12)N1CCCCC1 (stereo not given),-12.1% [at 146 µM] (inactive)
4,Cc1cc(Cl)ccc1-c1cccc(C=O)c1,8.77% [at 146 µM] (inactive)
5,C[S+](=O)([O-])N1Cc2ccccc2CC2(CCCN2CC2CCNCC2)C1 (stereo not given),4.72% (inactive)
6,CC[C@@H](Nc1ncnc2c1CN(C1CCCNCC1)C(=O)CN2C)c1ccccc1 (stereo not given in full),-14.8% (inactive)
7,N#Cc1cccnc1-c1cccc(C(=O)O)c1,-10.8% [at 146 µM] (inactive)
8,O=C(NC1CCCCC1)N1CCC(c2nnc3n2CCNC3)CC1,-21.9% (inactive)
9,CN1CC(=O)N(C2CCNC2)Cc2c(NCC3CCCCC3)ncnc21 (stereo not given),-16.9% (inactive)
10,Cc1ccc(CN2CC3ON=C(C(=O)O)C3C2)cc1 (stereo not given),-22.7% [at 146 µM] (inactive)
11,O=C1NCc2ccccc2CC12CCN(Cc1ccccc1Cl)C2 (stereo not given),-25.7% [at 146 µM] (inactive)
12,O=C(N1CCOCC1)N1CCN(c2ccc(Cl)nn2)C(=O)C1,-10.6% [at 146 µM] (inactive)
13,CCCN1CCC2(Cc3ccccc3CN(C(=O)CCCC(=O)O)C2)C1 (stereo not given),-22.9% (inactive)
14,CCOCCNc1ncnc2c1CN(C1CCNCC1)C(=O)CN2C,-12.2% (inactive)
15,CN1CC(=O)N(C2CCCNC2)Cc2c(NC3CCCCC3O)ncnc21 (stereo not given),-26% (inactive)
16,O=C1NCc2ccccc2CC12CCN(Cc1c(F)cccc1Cl)CC2,-31.6% (inactive)
17,Cc1ccc2nc(C3CCCN(Cc4ccccc4)C3)[nH]c(=O)c2c1 (stereo not given),2.64% [at 146 µM] (inactive)
18,O=C(c1cc(C2CC2)nc2onc(C3CCNCC3)c12)N1CCCCC1,-1.94% (inactive)
19,CC(=O)NCCC(=O)N1Cc2ccccc2CC2(CCN(CC3CCNC3)CC2)C1 (stereo not given),11% (inactive)
20,O=C1NCc2ccccc2CC12CCN(Cc1ccccc1OC(F)(F)F)C2 (stereo not given),-5.04% (inactive)

row,SMILES,"activity change, negative = inhibition"
1,O=C1NCc2ccccc2CC12CCN(Cc1ccccc1Br)C2 (stereo not given),-7.1% (inactive)
2,CSc1ccc(-c2ccc(C(=O)O)cc2)cc1,-17.8% [at 146 µM] (inactive)
3,CCC(CO)Nc1ncnc2c1CN(C1CCCNC1)C(=O)CN2C (stereo not given),-25.6% (inactive)
4,CCN(c1ccc2c(c1)OCO2)C1CN(C(=O)OC(C)(C)C)C1,-26.4% [at 146 µM] (inactive)
5,C/C(=C\c1ccccc1)CN1CCCC12Cc1ccccc1CNC2=O (stereo not given),-13.7% (inactive)
6,c1ccc(NCCN2CCCC2)cc1,-6.97% [at 233 µM] (inactive)
7,COc1ccccc1CNc1ncnc2c1CN(C1CCCNCC1)C(=O)CN2C (stereo not given),-29.5% (inactive)
8,NCc1ccc(-c2ccc(F)cc2)cc1,16.7% [at 146 µM] (inactive)
9,O=C(c1ccccc1F)N1CCn2c(nnc2C2CCNCC2)C1,0.837% [at 146 µM] (inactive)
10,CC(=O)N1Cc2ccccc2CC2(CCCCN2Cc2ccccn2)C1 (stereo not given),12% (inactive)
11,CC(C)NC(=O)NC1CC2(CCN(C(=O)Cc3ccc(O)cc3)CC2)c2ccccc21 (stereo not given),-18.7% (inactive)
12,NCc1cccc(-c2ccsc2)c1,-23.8% [at 146 µM] (inactive)
13,CCOC(=O)C1CC1CN1CCCC2(Cc3ccccc3CNC2=O)C1 (stereo not given),1.6% (inactive)
14,C[S+](=O)([O-])N1CC2(CCN(Cc3ccc(Cl)cc3)C2)Cc2ccccc21 (stereo not given),-31.4% [at 146 µM] (inactive)
15,COc1ccc(-c2cc(C(=O)NCC(C)C)c3c(C4CCCN4)noc3n2)cc1 (stereo not given),-24.7% (inactive)
16,CC(C)S(=O)(=O)N1CCC(c2nnc3n2CCNC3)CC1,-25.9% [at 146 µM] (inactive)
17,COc1cccc(N2C(=O)NC(=NC3CCCCC3)C23CCCN(Cc2cccnc2)C3)c1 (stereo not given),-1.65% (inactive)
18,CN1CCN(CC2(N)CCCCC2)CC1,-3.46% [at 233 µM] (inactive)
19,CC(=O)NCCC(=O)N1Cc2ccccc2CC2(CCCN2CC2CCNCC2)C1 (stereo not given),-22.8% (inactive)
20,CN1CC(=O)N(C2CCNCC2)Cc2c(NCC3CCCCC3)ncnc21,-28.9% (inactive)
